Assay results: PubChem BioAssay AID2599 (Sanford-Burnham Center for Chemical Genomics, 2010)
The whole screen tested about 330,000 compounds, of which about 5,800 (1.8%) were called active. What follows is part of a selection rich in actives, with near analogues and random picks from the rest. A number with no mark means an inactive call.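 Rule for the calls: active = inhibition above about 50% at the single tested dose (limit read from the data); inactive = the rest.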

What follows are compounds tested against Sentrin-specific protease 6 (Homo sapiens) (UniProt Q9GZR1) (assay: inhibition of human SENP6 catalytic domain – biochemical, luminescence, uHTS, primary screen (AID 2599;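 note: plate controls were DMSO wells with enzyme for no effect and DMSO wells lacking enzyme for full effect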)). Settings: Recombinant SENP6 catalytic domain, aminoluciferin luminescence; at 10 µM; hits give high values.
Chain of Sentrin-specific protease 6 (Homo sapiens) (Q9GZR1 628-1112 limits assumed): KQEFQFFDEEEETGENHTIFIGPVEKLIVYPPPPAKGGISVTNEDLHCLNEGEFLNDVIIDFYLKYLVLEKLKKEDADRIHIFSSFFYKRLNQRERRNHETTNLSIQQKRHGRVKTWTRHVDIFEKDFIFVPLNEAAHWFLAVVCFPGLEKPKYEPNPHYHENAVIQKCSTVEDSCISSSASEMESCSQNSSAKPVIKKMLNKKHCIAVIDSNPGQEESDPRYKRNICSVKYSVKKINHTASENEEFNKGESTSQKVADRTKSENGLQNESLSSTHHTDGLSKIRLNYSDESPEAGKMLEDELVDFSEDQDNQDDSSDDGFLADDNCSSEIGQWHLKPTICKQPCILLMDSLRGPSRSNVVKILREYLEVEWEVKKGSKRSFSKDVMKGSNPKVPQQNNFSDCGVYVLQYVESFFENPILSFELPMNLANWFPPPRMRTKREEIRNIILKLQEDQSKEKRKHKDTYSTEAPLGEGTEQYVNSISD

Compound | inhibition
N#CCCN(C(=O)COC(=O)c1ccc2c(c1)OCCO2)c1ccccc1 | 6.71%
Cc1ccccc1NC(=O)CSc1ccc2nnc(-c3ccccn3)n2n1 | -3.48%
CC(C)c1ccc(C(=O)OC2CCOC2=O)cc1 (centres undefined) | -5.48%
C/C(=N\NC(=O)c1ccc(C)cc1)C1C(=O)c2ccccc2C1=O | 92.3% (active)
CC(NC(=O)c1cccc(S(=O)(=O)N2CCc3ccccc3C2)c1)c1ccco1 (centres undefined) | -17.8%
CC(C)Cc1cc(C(=O)NCCc2ccccc2)no1 | 13%
C=CCOc1ccc(C2/C(=C(\O)c3c(C)[nH]c(C(=O)OC)c3C)C(=O)C(=O)N2CCN(C)C)cc1 (centres undefined) | 9.74%
Cc1nc(N)c(Br)c(C)c1Br | 0%
Cc1nc(-c2ccc([N+](=O)[O-])cc2)c(-c2ccccc2)o1 | -20.8%
CNC(=O)c1cc2c(ccc3ccccc32)oc1=N | 6.2%
O=C(CC1C(=O)NCCN1C(=O)c1ccc([N+](=O)[O-])cc1)Nc1cccc(Cl)c1 (centres undefined) | -13.3%
CCOc1cc(/C=C2\SC(N3CCCC(C)C3)=NC2=O)ccc1O (centres undefined) | 11.9%
Cc1ccc(S(=O)(=O)N(C)C)cc1NC(=O)C(C)OC(=O)c1ccc2ccccc2n1 (centres undefined) | -0.065%
CC(C)CCNC(=O)Cn1c(=O)oc2cc(S(=O)(=O)N3CC(C)CC(C)C3)ccc21 (centres undefined) | 2.44%
CCCCCc1ccc(-c2ccc(C(=O)O)cc2)nc1 | 95.9% (active)
COc1cccc(OCC(O)CNC(=O)c2oc3c(C)c(C)ccc3c2C)c1 (centres undefined) | 95.6% (active)
Cc1cccc(NC(=O)C2CCCN(C(=O)NCc3ccccc3)C2)c1C (centres undefined) | 8.32%
O=c1c2cc(-c3ccccc3)sc2nc2n1N=C(c1cccs1)CS2 | 73.2% (active)
O=C1c2ccccc2C(=O)N1CCC#Cc1ccc2cc(C3(O)CCCCC3)oc(=O)c2c1 | -5.78%
Cc1ccc(OC(=O)c2cc3ccccc3o2)cc1 | 72.6% (active)
COc1ccc(NC(=O)Nc2cccc3cccnc23)cc1 | 80.7% (active)
CCn1nc(C)c(CN2CCN(Cc3ccc(OC)c(C)c3C)C(CCO)C2)c1C (centres undefined) | -13.1%
CC1CN(C(=S)Nc2cccc(F)c2)CC(C)O1 (centres undefined) | 15.9%
CSc1cccc(NC(=S)N(C(C)C)C(C)c2ccccn2)c1 (centres undefined) | 4.01%
Cc1ccc(N2C(=O)C(NC(=O)c3c(F)cccc3F)(C(F)(F)F)C3=C2CC(C)(C)CC3=O)cc1 (centres undefined) | -5.98%

Compound | inhibition
CC(OC(=O)c1ccc(S(=O)(=O)N2CCOCC2)cc1)c1ccccc1 (centres undefined) | -4.11%
CCCCCCSc1ccc(-c2nc3ccc(Cl)cn3c2NCc2ccccc2)cc1 | -0.449%
COc1cc(/C=N/NC(=O)c2ccc(N3CCCC3=O)cc2)ccc1O | -7.53%
Cc1nnc(Nc2ccccc2F)s1 | 8.06%
O=C(O)c1ccccc1C(=O)Nc1nc(-c2ccccc2)cs1 | -12.1%
COc1ccc(OC)c(S(=O)(=O)Nc2c(C)nn(C)c2C)c1 | -2.99%
O=[N+]([O-])c1ccc(N/N=C/c2ccccc2)cc1 | 0.552%
CCN(C(=O)CSc1cccc[n+]1[O-])c1ccccc1 | -15.1%
COC(=O)c1cccc(C(=O)N2CCC(CCC(=O)NCc3ccc(F)cc3)CC2)c1 | 2.77%
COc1cc(SC)ccc1C(=O)NNC(=O)C1COc2ccccc2O1 (centres undefined) | -13.5%
CCOc1cc(CNCc2ccccn2)ccc1OCC(=O)NC(C)(C)C | 4.74%
Cc1nn(-c2ccccc2)c2[nH]c(C(F)(F)F)cc(=O)c12 | -1.92%
Clc1ccc(-c2cc(-c3ccccn3)on2)c(Cl)c1 | 95.1% (active)
CCOc1ccc(C(=O)Nc2cccc(SC)c2)cc1 | 91.4% (active)
CC(NC(=O)Nc1cccc([N+](=O)[O-])c1)c1ccc2c(c1)OCO2 (centres undefined) | -3.48%
CC(=O)c1sc(NC(=O)c2ccc(C)cc2)nc1C | 62% (active)
COC(=O)C1=C(C)N(Cc2ccccc2)C(=NCCCOC(C)C)N[C@H]1c1ccccc1 | -15.2%
CCOc1cc(/C=N/NC(=O)c2cc(-c3ccccc3)nc3ccccc23)ccc1O | 19.5%
Cc1c(Cl)cccc1NC(=O)Nc1ccc(C(=O)N2CCCC2)cc1 | 61.5% (active)
Cc1ccccc1Nc1nc(-c2cccnc2)cs1 | 47.4%
COc1ccc(S(=O)(=O)NC(C)C(=O)N2CCCCCC2)cc1 (centres undefined) | -11.4%
CC(=O)C(CC(=O)N1CCCC1)C(=O)Nc1ccc(Cl)cc1 (centres undefined) | -4.11%
N#Cc1c(N2CCCCC2)nc(N)c2c(N)nc(SCC(=O)O)cc12 | 74.6% (active)
O=C(Nc1ccc(NC(=O)c2ccc3c(c2)OCO3)cc1)c1cccc(Cl)c1 | -11.5%
